Compounds with a hit are over-represented: about 3.6% of the library has one in this group of screens.
FAS-TE inh: FAS thioesterase domain inhibitors, primary screen, biochemical, fluorescence intensity, uHTS; recombinant FAS-TE, OMFH fluorogenic substrate, fluorescence endpoint; inhibition, % at 15 µM; actives 0.67% (n = 360,000);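 active = compounds whose normalised, plate-corrected inhibition of enzyme fluorescence in the single-dose primary screen is 50% or more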;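 also: 0% = DMSO with enzyme and 100% = substrate without enzyme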
NRP1-CendR mod: modulators of CendR peptide binding to NRP-1, primary screen, biochemical, fluorescence polarization, uHTS | FAM-RPARPAR peptide binding to NRP-1 | inhibition, % at 25 µM | actives 0.85% (n = 360,000) | AID 602438, 2012;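 active = inhibition or corrected inhibition above about 18%, plus a signal ratio from 0.5 to 1.5, limit read from the data, passing the limit was not always enough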
Myeloid diff MLP: induction of myeloid progenitor differentiation, primary screen, cell-based, flow cytometry, MLPCN library. calls only at 10 µM. ER-HoxA9 myeloid progenitors, lysozyme-GFP differentiation. AID 624256, 2012. actives 1% (n = 360,000);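 active = normalized GFP-positive differentiation at or above the plate's own cutoff, the solvent-only control mean plus 3 SD; inconclusive = no clear call, values can overlap the other calls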;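 also: cells exposed to compound for four days before flow analysis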
NadD block: inhibitors of S. aureus NadD, primary screen, biochemical, colorimetric, uHTS. actives 0.78% (n = 360,000). purified NadD enzyme, colorimetric absorbance read-out. inhibition, % at 20 µM; in the data active = inhibition above about 26%
CRFR2-BP antag: antagonists of CRF-BP/CRF-R2 complex, primary screen, cell-based, HEK293, calcium dye fluorescence, uHTS. CRF-induced calcium fluorescence. inhibition, % at 11.8 µM. actives 0.59% (n = 350,000);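 active = inhibition of the ligand-induced calcium signal above about 50% at the single tested concentration, limit read from the data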
NadD conf: inhibitors of S. aureus NadD, confirmation, biochemical, colorimetric, single concentration; inhibition, % at 20 µM; AID 624309, 2012; actives 13% (n = 2,000); shares compounds with NadD block; purified S. aureus NadD, colorimetric enzyme assay; in the data active = inhibition mostly above about 42%, no sharp cut-off; inactive = mostly below about 42%
* marks the source's active call; other numbers are inactive results.

What do the screens show for `COCCNC(=O)C1(C)CCN(C(=O)c2cc(C)nn2C(C)(C)C)C1` (stereo not given)?
FAS-TE inh: -7.9; NRP1-CendR mod: 2.6; Myeloid diff MLP: inactive; NadD block: 0.5

How did O=[N+]([O-])c1ccc(N2CCN(S(=O)(=O)c3ccc(Cl)cc3)CC2)cc1NCc1cccnc1 do in these assays?
FAS-TE inh: 16.5; NRP1-CendR mod: 1.5; Myeloid diff MLP: inactive; NadD block: 31.9*; CRFR2-BP antag: -2.4; NadD conf: 23.2

What do the screens show for `CC(Sc1nc(=O)cc(N)n1CCc1ccccc1)C(=O)NCc1ccccc1` (stereo not given)?
FAS-TE inh: -4.0; NRP1-CendR mod: -5.9; Myeloid diff MLP: inactive; NadD block: -2.8; CRFR2-BP antag: -0.1

How did O=C(NNC(=O)c1cc2cc(Br)ccc2oc1=O)c1ccc(O)cc1O do in these assays?
FAS-TE inh: 3.6; NRP1-CendR mod: -20.7; Myeloid diff MLP: inactive; NadD block: 28.7*; CRFR2-BP antag: -17.3; NadD conf: 58.1*

How did COc1ccc(C(C[N+](=O)[O-])c2c(-c3ccccc3)cc3ccccn23)c(OC)c1 (stereo not given) do in these assays?
FAS-TE inh: 13.6; NRP1-CendR mod: -13.2; NadD block: 32.9*; CRFR2-BP antag: -53.9; NadD conf: 13.6

Results for COc1ccc(-n2nc(C(=O)NCC(=O)N3CCC(C)CC3)c3ccccc3c2=O)cc1Cl ?
FAS-TE inh: 13.5; NRP1-CendR mod: 16.1; Myeloid diff MLP: inactive; NadD block: 0.4; CRFR2-BP antag: -10.2

Results for CC(C)N(c1ccccc1)c1ccc(NC(=O)[C@@H]2O[C@H](CO)[C@@H](O)[C@H]2O)cc1 ?
FAS-TE inh: -2.6; NRP1-CendR mod: -7.9; Myeloid diff MLP: inactive; NadD block: -3.0

How did O=C(Nc1ccc(-c2csc(Nc3cccc(C(F)(F)F)c3)n2)cc1)c1cc([N+](=O)[O-])cc(C(F)(F)F)c1 do in these assays?
FAS-TE inh: 27.3; NRP1-CendR mod: 12.7; Myeloid diff MLP: inactive; NadD block: 32.8*; CRFR2-BP antag: -2.5; NadD conf: 4.9

How did CN(C)CCCN(C(=O)c1cccc(N2C(=O)CCC2=O)c1)c1nc2cc3c(cc2s1)OCO3 do in these assays?
FAS-TE inh: -4.2; NRP1-CendR mod: 1.3; Myeloid diff MLP: inactive; NadD block: -3.3; CRFR2-BP antag: -7.2

What do the screens show for `CN(C)S(=O)(=O)c1cc(NC(=O)CN2CCc3ccccc32)ccc1Cl`?
FAS-TE inh: -0.4; NRP1-CendR mod: 3.9; Myeloid diff MLP: inactive; NadD block: 38.6*; CRFR2-BP antag: -19.3; NadD conf: 39.5

Results for O=C(Cc1cc(=O)[nH][nH]1)N/N=C/C=C/c1ccccc1 ?
FAS-TE inh: -92.3; NRP1-CendR mod: -4.4; Myeloid diff MLP: inactive; NadD block: 34.4*; CRFR2-BP antag: -16.4; NadD conf: 63.9*

Results for O=C(Nc1ccc(S(=O)(=O)N2CCOCC2)cc1)c1ccc2c(c1)S(=O)(=O)c1ccccc1C2=O ?
FAS-TE inh: -3.7; NRP1-CendR mod: -10.0; Myeloid diff MLP: inactive; NadD block: 3.8; CRFR2-BP antag: -4.6

Results for S=c1nc[nH]c2c1sc1nc(N3CCOCC3)c3c(c12)CCCC3 ?
FAS-TE inh: 11.1; NRP1-CendR mod: -8.8; Myeloid diff MLP: inactive; NadD block: 32.8*; CRFR2-BP antag: -6.0; NadD conf: -2.0

Results for COc1ccc2ccccc2c1/C=N/N1C(=O)CSC1=S ?
FAS-TE inh: 10.3; NRP1-CendR mod: -27.6; Myeloid diff MLP: inactive; NadD block: 21.9; CRFR2-BP antag: 9.0

What do the screens show for `CNc1ccc(Br)cc(C(=O)/C=C/c2ccc3c(c2)OCO3)c1=O`?
FAS-TE inh: -0.2; NRP1-CendR mod: -148.6; Myeloid diff MLP: inactive; NadD block: 40.1*; CRFR2-BP antag: -1.5; NadD conf: 20.4

How did CCOC(=O)C1=C(Nc2ccc(OC)cc2)C(N)=NC1=N do in these assays?
FAS-TE inh: -10.5; NRP1-CendR mod: -10.7; Myeloid diff MLP: inconclusive; NadD block: -7.2; CRFR2-BP antag: 6.2

How did COc1cc(C(=O)Nc2nc(-c3cc(C)ccc3C)c(C)s2)ccc1OCC(=O)Nc1ccc(F)cc1 do in these assays?
FAS-TE inh: -6.9; NRP1-CendR mod: 6.7; Myeloid diff MLP: inactive; NadD block: 32.8*; CRFR2-BP antag: -19.5; NadD conf: 17.9

What do the screens show for `Nc1cc(N)cc(C(=O)OCC(=O)Nc2cc(S(=O)(=O)N3CCCCC3)ccc2Cl)c1`?
FAS-TE inh: 2.9; NRP1-CendR mod: -5.1; Myeloid diff MLP: inactive; NadD block: 31.1*; CRFR2-BP antag: -5.7; NadD conf: 17.6

Results for COC(=O)N1C(=O)[C@](c2ccsc2)(C(C)C)N1C(=O)OC ?
FAS-TE inh: 37.2; NRP1-CendR mod: 8.2; Myeloid diff MLP: inactive; NadD block: 0.9; CRFR2-BP antag: -1.2

How did O=C(OCC(=O)N1CCCC1)c1cnc(Cl)c(Cl)c1 do in these assays?
FAS-TE inh: -6.2; NRP1-CendR mod: 9.6; Myeloid diff MLP: inactive; NadD block: 3.2; CRFR2-BP antag: 11.8

What do the screens show for `CN(C)c1ccnc2c[cH-]cc12.[Fe].c1ccc(-[c-]2[c-](-c3ccccc3)[c-](-c3ccccc3)[c-](-c3ccccc3)[c-]2-c2ccccc2)cc1` (stereo not given)?
FAS-TE inh: -0.9; NRP1-CendR mod: 8.9; Myeloid diff MLP: inactive; NadD block: 29.5*; CRFR2-BP antag: 11.5; NadD conf: -8.4

Results for O=C(Nc1ccc(N2CCCC2)cc1)c1ccc(Br)cc1 ?
FAS-TE inh: -10.1; NRP1-CendR mod: -3.2; Myeloid diff MLP: inactive; NadD block: 28.7*; CRFR2-BP antag: -0.8; NadD conf: -2.1

How did COC(=O)c1c(NC(=O)CCl)sc(C(=O)N2CCOCC2)c1C do in these assays?
FAS-TE inh: -1.1; NRP1-CendR mod: 1.8; Myeloid diff MLP: inconclusive; NadD block: -4.6; CRFR2-BP antag: 7.6

What do the screens show for `COc1cc(NC(=O)COC(=O)CNC(=O)C2CCCCC2)cc(OC)c1`?
FAS-TE inh: -6.9; NRP1-CendR mod: 17.3; Myeloid diff MLP: inactive; NadD block: 0.5; CRFR2-BP antag: -19.4

Results for O=C(Nc1ccc(Cl)cc1)c1nc[nH]c1C(=O)Nc1ccccc1F ?
FAS-TE inh: 5.9; NRP1-CendR mod: -7.0; Myeloid diff MLP: inactive; NadD block: 5.1; CRFR2-BP antag: 8.3

What do the screens show for `COc1ccc(Cl)cc1Nc1nc(-c2sc(NC(=O)C(C)(C)C)nc2C)cs1`?
FAS-TE inh: 44.1; NRP1-CendR mod: -21.1; Myeloid diff MLP: inactive; NadD block: 38.8*; CRFR2-BP antag: -5.8; NadD conf: 10.0

High-throughput results from PubChem BioAssay.
